103 compounds from PubChem BioAssay can be followed below.

The assay concerns the target Pantothenate synthetase (Mycobacterium tuberculosis (strain ATCC 25618 / H37Rv)) (UniProt P9WIL5). Put plainly: Coupled enzyme confirmation of inhibitors against recombinant Mtb PanC (AID 375).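 Further: 0% = full reaction with vehicle and 100% = no enzyme background.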 The note with it: coupled enzyme assay; at 10 µM, hits give high values.

Molecules are shown by their SMILES. Values without a mark were called inactive. How the calls were made is not given here.

Chain of Pantothenate synthetase (Mycobacterium tuberculosis (strain ATCC 25618 / H37Rv)) (P9WIL5 whole entry, looked up): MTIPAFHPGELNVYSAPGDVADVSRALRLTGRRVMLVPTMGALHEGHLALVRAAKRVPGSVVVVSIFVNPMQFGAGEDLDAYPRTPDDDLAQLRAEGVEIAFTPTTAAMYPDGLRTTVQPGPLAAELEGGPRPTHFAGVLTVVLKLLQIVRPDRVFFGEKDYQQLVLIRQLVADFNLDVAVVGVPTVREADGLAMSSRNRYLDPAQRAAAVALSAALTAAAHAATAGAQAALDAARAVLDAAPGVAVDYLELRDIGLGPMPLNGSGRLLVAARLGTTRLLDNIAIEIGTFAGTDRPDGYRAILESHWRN

As usually defined, the inhibition is how much of the control response was suppressed. Take `CCc1cc(=O)oc2c(CN3CCN(C)CC3)c(O)c(Cl)cc12`: the inhibition is 5%. `CN(C)c1oc(-c2ccccc2Cl)nc1C#N`: the inhibition is 4%. Next, `CCOCCCNC(=O)c1ccc2c(c1)N(Cc1ccccc1)C(=O)CS2=O` (stereo not drawn): 0%. Then `CCOC(=O)C1=C(C)N(C)C(=O)NC1c1cccc(O)c1` (stereo not drawn), with 0%; and `Cc1cc(C(F)(F)F)nc(NCc2cccnc2)n1`, with 0%; and `CN1CCCC(OC(=O)c2ccc3c(c2)OCCO3)C1` (stereo not drawn), with 0%.

`CC1CN(C(=O)c2cc3cc(Cl)cc(Cl)c3oc2=O)CC(C)O1` (stereo not drawn): the inhibition was 0%. For `CCn1c(C)nc2cc(C(=O)OCCC(F)(F)F)ccc21`, the inhibition was 0%. Next, `CCOC(=O)CNC(=O)c1c(C)nn(-c2ccccc2)c1Cl`: 0%. For `CN(C)/C=c1\sc2c(C#N)cc(C(=O)c3ccc(Br)cc3)n2c1=O`, the inhibition is 5%. Next, `CC1CN(CC(O)COc2ccccc2C(C)(C)C)CC(C)O1` (stereo not drawn): 0%. As for `O=C(COC(=O)C1CC2C=CC1C2)Nc1ccc2c(c1)OC(F)(F)O2` (stereo not drawn), the inhibition is 0%.

As for `COc1cccc(-c2noc(CCC(=O)NC3CCCCC3)n2)c1`, the inhibition is 1%.

For `CN(C)C(CN1C(=O)C2CC=CCC2C1=O)c1cn(C)c2ccccc12` (stereo not drawn), the inhibition is 0%.

Take `COc1ccc(Br)cc1S(=O)(=O)N1CC(C)OC(C)C1` (stereo not drawn): the inhibition was 7%. Regarding `O=S(=O)(c1ccccc1)N1CCSC1c1ccco1` (stereo not drawn), the inhibition was 3%.

For `O=C(Nc1c(-c2ccccc2)nc2ccccn12)c1ccco1`, the inhibition was 0%. On to `CC1=C(C(=O)OC2CCCCC2)C(c2cccnc2)n2ncnc2N1` (stereo not drawn), for which the inhibition was 0%. Take `CCC(c1c(C)n(C)n(-c2ccccc2)c1=O)c1c(C)n(C)n(-c2ccccc2)c1=O`: the inhibition is 1%.

As to `Cc1cc(-c2ccccc2)c(C#N)c(N)n1`, the inhibition was 1%. As for `Cc1onc(-c2c(Cl)cccc2Cl)c1C(=O)NCCCN1CCOCC1`, the inhibition was 1%. `COc1ccc(-n2cnnc2SCCC#N)cc1`: the inhibition is 0%. In the case of `Cc1noc(C)c1CSc1nnc(-c2ccncc2)n1-c1cccc(Cl)c1C`, the inhibition was 0%. Then `O=C1COc2ccc(C(=O)COC(=O)CCc3ccc(S(=O)(=O)N4CCOCC4)cc3)cc2N1`, with 8%. Then `CC1(C)CC(=O)c2cnc(NC(=O)Cc3ccc(Cl)cc3)nc2C1`, with 0%. Next, `O=C1c2ccccc2S(=O)(=O)N1Cc1nnc(-c2ccccc2Br)o1`: 0%. Regarding `CCN(CC)S(=O)(=O)c1cccc(-c2nnc(SCC(N)=O)n2CCc2ccccc2)c1`, the inhibition is 0%. Next, `N#CCCN1CCN(S(=O)(=O)c2ccc(S(=O)(=O)NC3CCCCC3)cc2)CC1`: 0%. Take `COc1ccccc1NS(=O)(=O)c1ccc(NC(=O)c2nc3ncccn3n2)cc1`: the inhibition was 0%. For the compound `O=C(O)CCCC(=O)Nc1ccc(Br)cc1C(=O)O`, the inhibition is 0%.

In the case of `CN(c1cccc(NS(=O)(=O)c2cccs2)c1)S(C)(=O)=O`, the inhibition was 0%.

Turning to `CC(C)CCNC(=O)C1CCN(C(=O)N(C)C)CC1`, the inhibition is 0%. For `CC(=O)c1cn(CC(=O)NCc2ccc3c(c2)OCO3)c2ccccc12`, the inhibition was 0%. As to `O=C(Nc1ccccc1)c1cccc(N2CCCC2=O)c1`, the inhibition was 6%. Then `CCNc1ccc2c(Cl)cc(=O)oc2c1`, with 5%; and `CC(=O)c1ccc(NC(=O)CSc2nnc(-c3ccoc3C)n2Cc2ccccc2)cc1`, with 0%; and `CCOc1cc2[nH]c(=O)n(CCCCC(=O)NCc3ccco3)c(=O)c2cc1OCC`, with 6%.

Consider `CCn1c(SCC(=O)N2c3ccccc3CCc3ccccc32)nc2c1c(=O)n(C)c(=O)n2C`, for which the inhibition was 1%. For `CCOc1ccc(S(=O)(=O)NCC2CCCO2)c2cccnc12` (stereo not drawn), the inhibition was 0%. Next, `CCOC(=O)c1ccc(N(CC(=O)NC2CCCC2)C(=O)CNC(=O)c2ccco2)cc1`: 6%; `COC(=O)c1cn(C(=O)c2ccc(Br)o2)c2ccccc12`: 0%. Consider `O=C(NCc1cccs1)c1cc2c(s1)CCCC2`, for which the inhibition is 0%. Then `O=C(Nc1nc(-c2ccc(S(=O)(=O)N3CCCCCC3)cc2)cs1)c1cccs1`, with 0%; and `COc1ccccc1-c1noc(-c2cccnc2)n1`, with 13%; and `COc1cc(Cn2c(C(=O)O)cc3sccc32)cc(OC)c1OC`, with 0%. Regarding `CCOc1ccc2nc(SCC(=O)Nc3ncccn3)[nH]c2c1`, the inhibition is 0%. Next, `CCN(CC)CCNC(=O)c1ccc(NC(C)=O)cc1`: 0%; `CCOC(=O)C1=C(C)NC(=O)NC1c1ccc(OCCO)c(OC)c1` (stereo not drawn): 0%; `COc1ccc(S(=O)(=O)NCc2ccc(C(=O)O)cc2)cc1`: 0%. Consider `O=c1c(-c2ccc(Br)cc2)coc2c(CN3CCOCC3)c(O)ccc12`, for which the inhibition is 0%. Next, `Cc1ccc(S(=O)(=O)N2CCN(C(=O)CSc3nc4ccccc4c(=O)[nH]3)CC2)c(C)c1`: 2%. `COc1cc(/C=N/n2cnnc2)ccc1OCC(=O)N1CCOCC1`: the inhibition was 0%. As for `c1cc2c(cc1C1CCCN1)OCCCO2` (stereo not drawn), the inhibition was 2%. Then `COc1ccc(C2/C(=C(/O)c3ccccc3)C(=O)C(=O)N2C)cc1` (stereo not drawn), with 0%; and `Cc1cc(Cl)ccc1OCCCC(=O)N1CCOCC1`, with 0%. Next, `O=C(Cn1cnc2c(cnn2-c2ccccc2)c1=O)NCCc1ccccc1`: 0%.

`COc1ccc(-c2ccc(-c3noc(-c4ccccc4OC)n3)c(OC)n2)cc1`: the inhibition is 0%. Then `CCOc1ccc(S(=O)(=O)Nc2ccccc2C(=O)Nc2ccccc2N2CCOCC2)cc1`, with 1%; and `c1ccc(OCCOc2ncnc3sccc23)cc1`, with 0%.

Regarding `CCOC(=O)c1ccc(NC(=O)c2ccc(NS(C)(=O)=O)cc2)cc1`, the inhibition was 0%. Consider `O=C(O)C1C2C=CC(C3CC23)C1C(=O)NCCc1ccccc1` (stereo not drawn), for which the inhibition is 6%. Then `Clc1ccc(OCCCn2cncn2)cc1Cl`, with 0%.

`COc1cc(C(=O)NCC(=O)OCC(=O)c2ccc[nH]2)cc(OC)c1OC`: the inhibition is 2%. Next, `CCCN1C(=O)SC(CC(=O)Nc2ccc(Br)cc2)C1=O` (stereo not drawn): 2%; `CN(C)C(CNc1nnnn1-c1ccccc1)c1ccco1` (stereo not drawn): 2%. For `CN(C(=O)c1ccncc1)C1CC(C)(C)N(O)C(C)(C)C1`, the inhibition is 0%. Next, `CN(c1ccccc1)S(=O)(=O)c1ccc(C(=O)OCC(=O)NCc2ccco2)cc1`: 5%. With `Cc1cc2c(=O)n(CC(=O)N3CCN(c4ccccc4)CC3)cnc2s1`, the inhibition is 0%. Then `O=C(c1ccccc1)N1CCN(CC2CC=CCC2)CC1` (stereo not drawn), with 0%; and `c1ccc(C(Cc2nc(-c3ccccn3)no2)c2ccccc2)cc1`, with 0%; and `CCSCc1nnc(SCC(=O)Nc2cccc(SC)c2)n1C`, with 4%. Then `N#Cc1c(/N=C/c2cccs2)sc2c1CCCCC2`, with 0%; and `O=C(NCC(=O)N(c1cccnc1)C(C(=O)NC1CCCCC1)c1cccnc1)c1ccco1` (stereo not drawn), with 0%. Then `Cn1c(=O)c2c(nc(Br)n2CCSc2ncccn2)n(C)c1=O`, with 9%; and `c1ccc2oc(SCc3cn4ccccc4n3)nc2c1`, with 0%. Take `CCOC(=O)CNS(=O)(=O)c1c(C)noc1C`: the inhibition was 0%. With `CCOc1ccccc1C(=O)NCC(=O)OCC(=O)N1C(C)CCCC1C` (stereo not drawn), the inhibition was 7%. For `COc1cccc(C(=O)Nc2c(C(N)=O)oc3ccccc23)c1`, the inhibition was 0%.

Take `CCOC(=O)c1sc(NC(=O)CSc2nnc(-c3ccc(OC)cc3)n2CCOC)nc1C`: the inhibition was 6%. Next, `CCOc1ccc(C(C)=O)cc1COc1ccc(-n2cnnn2)cc1`: 13%; `CC1/C(=N/O)C(CN(C)C)C2CC1C2(C)C` (stereo not drawn): 0%; `Cn1c(SCC(=O)Nc2ccc3c(c2)oc2ccccc23)nnc1-c1ccccc1`: 5%. For the compound `CC1(C)Cc2c(sc3c2C2=NCCN2C=N3)CS1`, the inhibition is 3%. Then `COc1ccc(OCc2nc(N)nc(Nc3cccc(C)c3C)n2)cc1`, with 1%; and `O=C(CSc1nnnn1-c1ccccc1Cl)Nc1ccc2c(c1)OCCO2`, with 8%. In the case of `COC(=O)C1CCN(C(=O)CSc2nnc(-c3ccncc3)o2)CC1`, the inhibition is 0%.

On to `C=CCn1c(SCC(=O)c2ccccc2)nnc1-c1ccc2c(c1)OCO2`, for which the inhibition was 0%. As for `CC1(C)CC(=O)C2=C(C1)OC(N)=C(C#N)C2C1CC=CCC1` (stereo not drawn), the inhibition is 1%. Consider `O=C(OCc1nnc(-c2ccccc2)o1)c1ccc(S(=O)(=O)NCc2ccco2)cc1`, for which the inhibition is 0%.

Regarding `CCNS(=O)(=O)c1c(C)cc(N2CCCC2=O)cc1C`, the inhibition was 6%. For `CCn1cc(SCC(=O)Nc2cc(C)on2)c2ccccc21`, the inhibition was 0%. Next, `CCOC(=O)Nc1cc(OCC)c(NC(=O)C2CC2)cc1OCC`: 0%; `COc1ccc(OC)c(NC(=O)CSc2nnc(-c3ccco3)n2-c2ccccc2)c1`: 0%; `COc1ccc(S(=O)(=O)Nc2cccc(C)n2)c2ccccc12`: 2%. Then `CCCCCCCC(=O)OCC(=O)[C@@]1(O)CC[C@H]2[C@@H]3CCC4=CC(=O)CC[C@]4(C)[C@H]3[C@@H](O)C[C@@]21C`, with 1%; and `CCCC(=O)Nc1ccc(OCC(=O)OC)cc1`, with 5%. Turning to `CCC(NC(C)C)C(O)c1ccc(O)c2[nH]c(=O)ccc12` (stereo not drawn), the inhibition is 0%. Next, `CCCC(=O)Nc1cc(C)c(NC(=O)c2ccccn2)cn1`: 0%; `Cc1onc(-c2c(Cl)cccc2Cl)c1C(=O)NCCN1CCOCC1`: 6%; `CC(=O)Nc1ccc(NC(=O)Cn2cnc3c(cnn3C(C)(C)C)c2=O)cc1`: 3%. Next, `N#CC1=C(N)SC(N)=C(C#N)C1CCc1ccccc1`: 8%; `Cn1c(SCC(=O)c2cc3ccccc3o2)nnc1-c1ccccc1`: 1%; `CCOc1ccc(NC(=O)c2ccc3c(c2)N(Cc2ccc(F)cc2)C(=O)CS3=O)cc1` (stereo not drawn): 10%.
